Screening data: PubChem BioAssay, several laboratories
Sampled rows, rich in hits. Any-hit rate of the full collection: about 1.1%.
A1 inh = inhibitors of the anti-apoptotic protein A1, read as caspase activation. MEF A1-2A-BIM cells, Caspase-Glo 3/7 luminescence, 3 h; percent of clofoctol response, vehicle zero. actives 0.066% (n = 330,000). caspase activation, % (no concentration beside the values);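 active = over half of replicate activation scores above 10%, or exactly half above 10 with the replicate mean above 10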
MOR-DOR inv ag = inverse agonists of human mu-delta opioid receptor heterodimerization; P35372+P41143; inhibition, % at 9.3 µM; cell-based MOR-DOR heterodimer luminescence, inverse agonism; actives 0.21% (n = 340,000); in the data active = inhibition above about 22%, passing the limit was not always enough;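 also: 0% = cells with DMSO and 100% = wells without cells with DMSO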
HTR5A ag = counter-screen for OPRM1-OPRD1 agonists: human HTR5A agonism; actives 0.61% (n = 340,000); HTR5A agonist assay, luminescence, cell-based; activation, % at 9.3 µM; P47898; in the data active = activation mostly above about 9.5%, no sharp cut-off; inactive = mostly below about 7.6%;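 also: 0% = cells with vehicle only and 100% = reference agonist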
OPRM1-OPRD1 ag = agonists of human mu-delta opioid receptor heterodimerization | activation, % at 9.3 µM | AID 504326 | cells, OPRM1-OPRD1 heterodimerization, luminescence | actives 0.3% (n = 340,000) | P35372+P41143; in the data active = activation above about 18%;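 also: 0% = vehicle-treated cells and 100% = reference agonist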
HTR5A inv ag = inverse agonist of human HTR5A in OPRM1-OPRD1 counter-screen. P47898. actives 0.083% (n = 340,000). HTR5A cell line, luminescence, inverse agonism. inhibition, % at 9.3 µM; in the data active = inhibition mostly above about 23%, no sharp cut-off; inactive = mostly below about 18%;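 also: 0% = cells with DMSO and 100% = no-cell wells with DMSO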
OPRM1-D1 inv cf = confirmation of human OPRM1-OPRD1 heterodimerization inverse agonists | AID 504900 | actives 20% (n = 580) | shares compounds with MOR-DOR inv ag | inhibition, % at 9.3 µM | cells expressing OPRM1/OPRD1 heterodimer, luminescence; in the data active = inhibition above about 32%;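 also: 0% = cells with DMSO and 100% = wells lacking cells with DMSO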
HTR5A inv count = HTR5A inverse agonism, opioid heterodimer counter-screen; shares compounds with MOR-DOR inv ag; HTR5A-expressing cells, luminescence; inhibition, % at 9.3 µM; 580 tested, under 10 active; call rule not given here;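 also: 0% = cells with DMSO and 100% = no-cell wells with DMSO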
* marks the source's active call; other numbers are inactive results; / = no result shown.

SMILES	A1 inh	MOR-DOR inv ag	HTR5A ag	OPRM1-OPRD1 ag	HTR5A inv ag	OPRM1-D1 inv cf	HTR5A inv count
CC1Nc2ncnc(N3CCOCC3)c2N(Cc2ccccc2)C1=O (centres undefined)	0.0	3.1	-1.7	-0.7	-5.4	/	/
NS(=O)(=O)c1ccc(N=C2C(=O)Nc3ccccc32)cc1	-0.1	64.4*	-2.5	-11.6	6.5	27.0	-6.7
COc1ccc(C(=O)NCCS(=O)(=O)NCc2ccc3c(c2)OCO3)cc1	0.0	9.1	0.0	-1.4	-0.1	/	/
Cc1cccc(NC(=S)NNc2ncc(C(F)(F)F)cc2Cl)c1	1.2	45.0*	-2.1	-8.7	48.5	32.9*	22.2
O=C(NCCc1cn2ccccc2n1)C1CCCCC1	1.3	5.0	-5.5	-0.9	-17.4	/	/
COc1ccccc1OCC(=O)Nc1ccc(Cl)cc1	0.6	-0.5	-3.1	0.1	7.4	/	/
COc1ccc(NC(=O)c2cc(-c3ccccc3O)n[nH]2)cc1Cl	-2.8	-20.7	1.3	4.4	-4.8	/	/
Cc1nn(-c2ccc(F)cc2)c2sc(C(=O)N3CCCCCC3)cc12	-0.4	4.9	-3.0	-0.9	-7.6	/	/
COc1ccc2nc(NN=C(C)c3ccccn3)cc(C)c2c1	/	38.8*	-4.5	-7.5	17.4	-34.0	-91.1
O=C(COC(=O)c1ccccc1)c1ccc(S(=O)(=O)N2CCCCC2)cc1	/	45.6*	-3.1	-7.0	-9.8	32.4*	1.7
COc1ccc(N=C2C(=O)Nc3ccccc32)cc1	0.0	50.1*	-1.9	-9.4	7.8	19.6	-15.1
Cc1ccc(C(=O)COC(=O)CCS(=O)(=O)c2ccccc2)cc1[N+](=O)[O-]	0.4	42.1*	-6.0	-10.9	28.1	-342.8	11.2
Cc1cc(NC(=O)COC(=O)c2cc3c(s2)CCC(C)C3)no1 (centres undefined)	0.2	-50.8	7.3	8.3	-19.6	/	/
O=C(COC(=O)c1ccc(Br)o1)c1ccc(S(=O)(=O)N2CCCCC2)cc1	-0.2	65.0*	-9.0	-16.7	22.5	-87.7	-4.1
CN(Cc1ccccc1)C(=O)c1cccc(NC(=O)Cc2ccc(NC(=O)C3CCN(C(=O)C4CCCCC4)CC3)cc2)c1	/	11.7	-2.5	-2.5	9.3	/	/
CCN(CC)S(=O)(=O)c1cccc(NC(=O)CN(C)Cc2cccc(OC)c2)c1	-0.7	-8.3	-5.2	1.5	14.9	/	/
CCNC(=S)NNC(=O)CSc1nc2ccccc2n1C	-0.3	38.3*	-2.7	-7.7	7.0	-15.3	16.7
O=S(=O)(NNc1cccc(Cl)n1)c1ccc(Cl)cc1	/	79.7*	-5.6	-19.6	14.3	49.8*	6.3
COc1ccc(-n2c(C)cc(/C=C3\C(=O)NN(c4ccccc4)C3=O)c2C)cc1	-2.2	-4.2	1.1	0.8	6.9	/	/
CN1CCN(CC(=O)N2CCn3c4c(c5cc(C6CCCCC6)ccc53)CCCC42)CC1 (centres undefined)	-0.1	-31.7	6.8	5.8	-18.4	/	/
O=C(C1=C(O)C(=O)N(CCN2CCOCC2)C1c1ccco1)c1cc2ccccc2o1 (centres undefined)	2.1	33.6*	0.9	-6.3	-3.7	-102.0	-40.4
CCOc1ccc2c(c1)/C(=N/N1C(=O)c3ccccc3C1=O)C(=O)N2	-0.2	42.0*	-7.4	-7.4	19.3	-7.1	7.3
COc1ccc(C(O)Cn2ccsc2=NC(C)=O)cc1 (centres undefined)	0.4	2.9	-0.9	-0.5	7.2	/	/
COCCN(C(=O)CCC(=O)Nc1cccnc1)C(C(=O)NC1CCCCC1)c1ccccc1 (centres undefined)	0.1	35.9*	-3.5	-6.7	10.6	-16.5	-5.1
CCOc1ccc(NC(=O)CN(C)C(=O)CCCn2c(=O)oc3ccccc32)cc1OCC	0.3	8.4	1.5	-1.3	-4.4	/	/
SMILES	A1 inh	MOR-DOR inv ag	HTR5A ag	OPRM1-OPRD1 ag	HTR5A inv ag	OPRM1-D1 inv cf	HTR5A inv count
CCCn1c(CCC(=O)O)nc2cc(S(N)(=O)=O)ccc21	/	13.1	6.2	-2.6	16.3	/	/
COc1ccc2c(Cl)c(-c3nnc(SCC(N)=O)n3C)sc2c1	0.1	-1.1	-2.0	0.2	5.0	/	/
OC1=C(O)c2nc3ccccc3nc21	0.1	83.9*	1.9	-15.1	-32.6	73.2*	-16.5
CCN1C(=O)[C@H]2[C@H]3CN=C(SCC(=O)c4ccccc4)N3[C@@](CC)(C(=O)OC)[C@H]2C1=O	/	19.3	-1.9	-3.9	6.4	/	/
CC(=O)OCC1(C)CN(c2ccccc2)N(C(=O)c2ccc(F)cc2)C1=O (centres undefined)	0.7	44.3*	-0.5	-6.1	1.2	27.4	-9.4
O=C(Nc1cc(N2CCOCC2)ncn1)Nc1cccc2ccccc12	-0.3	-12.8	7.1	2.3	-7.4	/	/
CCc1ccc2c(c1)C(=O)C(=O)N2CCS(=O)(=O)c1ccccc1	0.7	45.5*	-3.1	-8.6	12.8	-27.9	-17.3
COc1cc(C=NNc2nc3c([nH]2)c(=O)n(C)c(=O)n3C)ccc1O	/	35.1*	-2.4	-7.2	9.5	14.5	-1.0
Cc1ccc(C(=O)COC(=O)CNS(=O)(=O)c2ccccc2)cc1[N+](=O)[O-]	-0.3	59.1*	-8.8	-14.2	18.2	13.3	-3.6
COc1ccc(N=C2C(=O)Nc3ccc(C)c(Br)c32)cc1	0.4	69.5*	-1.6	-13.9	6.1	-51.7	-3.4
CCOC(=O)C(=O)/C(C#N)=C/Nc1ccccc1	0.4	14.8	-6.0	-3.0	13.2	/	/
FC(F)(F)c1cnc(NNC(=S)Nc2ccccc2Cl)c(Cl)c1	0.5	43.2*	-9.1	-8.1	29.2	44.0*	34.5
O=C1Nc2ccccc2C1=Nc1ccc(F)cc1	0.5	59.2*	-2.8	-10.7	10.9	23.5	4.2
CCNC(=S)NNC(=O)CSc1nc2ccccc2[nH]1	0.6	26.1	-2.5	-5.7	30.7	/	/
Cc1nn(-c2cccc(C(F)(F)F)c2)c(=O)c2noc(C)c12	1.7	4.3	-6.4	-0.9	16.7	/	/
Cc1ccc2c(c1)/C(=N/N1C(=O)c3ccccc3C1=O)C(=O)N2	0.3	28.1*	-2.2	-5.0	7.4	4.6	13.7
Cc1ccc(S(=O)(=O)N(Cc2cc3cccc(C)c3[nH]c2=O)c2ccccc2)cc1	-1.6	-5.9	-3.2	1.1	11.3	/	/
CC(CNC(=O)COc1ccc2c(c1)OCO2)c1ccccc1 (centres undefined)	0.0	3.6	-3.8	-0.9	9.2	/	/
Cc1cccc(N(CC(=O)NC(C)(C)C)C(=O)CCC(=O)Nc2ccccn2)c1	-0.1	-4.4	4.7	0.9	-12.9	/	/
O=C1Nc2ccccc2C1=Nc1cccc([N+](=O)[O-])c1	0.0	48.1*	1.0	-8.3	-3.9	-137.7	-11.8
COc1ccc(OC)c(N=C2C(=O)Nc3ccccc32)c1	-1.2	41.5*	-8.5	-8.3	22.1	44.9*	-2.9
